Compound activity: PubChem BioAssay, National Center for Advancing Translational Sciences (NCATS)
Pol beta inh – DNA polymerase beta (human) inhibition; P06746; Pol beta primer extension/strand displacement, fluorescence kinetic; Potency, µM (series often up to 114 µM), hits mostly inhibitors; 340,000 tested, 1.3% active; AID 485314
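Kinetic readout of DNA synthesis with strand displacement by Pol beta. Compound and 10 nM enzyme sit 15 min at room temperature; 50 nM substrate starts the reaction, read immediately and at 10 min.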
GLS inhibitor – glutaminase GLS (human) inhibition; GLS enzymatic activity, qHTS titration; Potency, µM (doses to about 45.5 µM), usual class: inhibitors; 410,000 tested, 0.21% active
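Compounds were pin-transferred onto hKGA, after which L-glutamine (1 mM solution) and a detection mix of glutamate oxidase, HRP and Amplex Red were added. Initial and 30 min RT fluorescence reads were collected.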
Pol kappa inh – inhibitors of human DNA polymerase kappa; purified Pol kappa, fluorescent DNA synthesis assay, 10 min; Potency, µM (highest dose often 107 µM), usual class: inhibitors; 400,000 tested, 0.53% active; AID 588579
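Kinetic fluorescence screen: compound preincubated 15 min RT with 10 nM enzyme; 50 nM substrate (final) initiates; reads at 0/10 min.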
POLI inh – blocks human DNA polymerase iota activity; Q9UNA4; AID 588590; 390,000 tested, 1% active; Potency, µM (series often up to 115 µM), most hits filed as inhibitors; Pol iota fluorescent replication assay, 10 min
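Pol iota at 10 nM preincubated 15 min with compounds at room temperature; reaction started with fluorescent substrate, 50 nM final. Fluorescence read kinetically at 0 and 10 min; buffer-only wells as negative control.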
APE1 inh – inhibitors of human APE1 endonuclease. P27695. recombinant APE1, TAMRA/BHQ-2 abasic DNA cleavage fluorescence. Potency, µM (highest dose often 65.8 µM), usual class: inhibitors. 350,000 tested, 0.35% active. AID 2517; note: nearly all actives have a fitted effect of over 55% in size
Target sequence (P27695 whole entry, looked up): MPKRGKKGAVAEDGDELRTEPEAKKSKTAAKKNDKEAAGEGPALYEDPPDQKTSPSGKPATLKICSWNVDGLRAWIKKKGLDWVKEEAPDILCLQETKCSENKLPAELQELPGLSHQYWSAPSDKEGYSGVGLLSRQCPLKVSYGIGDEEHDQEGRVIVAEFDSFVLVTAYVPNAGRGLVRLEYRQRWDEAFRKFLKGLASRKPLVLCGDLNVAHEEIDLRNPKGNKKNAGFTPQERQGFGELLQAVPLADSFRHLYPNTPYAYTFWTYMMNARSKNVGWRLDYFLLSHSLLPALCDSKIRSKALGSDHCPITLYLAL
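Substrate: short duplex with […] THF abasic site, 5'-TAMRA and 3'-BHQ-2, 50 nM final. APE1 at 0.75 nM, preincubated 15 min RT with compound. Fluorescence increase from first to third read measured activity.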
Pol eta inh – DNA polymerase eta (human) inhibition | recombinant Pol eta, fluorescent DNA replication assay | 390,000 tested, 1.2% active | Potency, µM (series often up to 114 µM), actives largely listed as inhibitors
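Pol eta at 10 nM preincubated with compounds 15 min at room temperature; reaction started with fluorescent substrate (50 nM final) and read kinetically at 0 and 10 min.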
Each line names hits and unclear results; the compound was inactive in the other large screens; ! = a repeat was not active. Hits are enriched below; roughly 2.4% of the tested compounds scored in any of these assays. Calls come from the whole dose curve; as a rule, active = well fitted curve in the direction sought with a large enough effect; inconclusive = small, poorly fitted or top-dose-only effect, or another doubt; inactive = no such curve, though single readings can be large; an effect the other way counts as inactive or inconclusive.

CN(C)Cc1c(O)ccc2c(=O)c(-c3ccc(Cl)cc3)coc12	none
CCOc1ccc2nc(SCC(=O)c3ccc(C)s3)sc2c1	APE1 inh inconclusive
Cc1ccccc1Nc1nn2c(=O)c3ccc(C(=O)NCc4cccs4)cc3nc2s1	Pol beta inh 20µM, POLI inh 79.4µM, Pol eta inh inconclusive (no result: APE1 inh)
O=C1CCCC2=C1C(c1cccs1)Nc1ccc3ncccc3c12 (stereo unspecified)	Pol beta inh inconclusive
Cc1ccccc1Cn1c(=O)c2c(nc3n2CCN3Cc2ccco2)n(C)c1=O	GLS inhibitor 7.94µM, POLI inh inconclusive (no result: Pol beta inh, APE1 inh)
CCOc1nc(NC(=O)NS(=O)(=O)Oc2cccc(F)c2)nc(-c2ccccc2)n1	none (no result: APE1 inh)
O=c1nc(SCc2c(F)cccc2Cl)nc(-c2ccc(Cl)cc2)[nH]1	Pol eta inh 89µM
COCCCNC(=S)Nc1cccc2ncccc12	POLI inh 5.6µM
Cc1ccc(-c2nn3c(C)nnc3s2)cc1NC(=O)c1ccc(-c2ccc(Cl)cc2Cl)o1	Pol beta inh 4µM, Pol kappa inh inconclusive, POLI inh inconclusive, Pol eta inh inconclusive
CCCCn1c(SCc2ccc(C(=O)OC)o2)nc2cc(S(N)(=O)=O)ccc21	none
COc1ccc(/C=C/C(=O)c2cc(Br)ccc2O)cc1OC	none
Cc1cccc(C(=O)Nc2ccccc2OCc2cc(=O)n3c(C)csc3n2)c1	none (no result: APE1 inh)
Cn1c(=O)c2ccccc2n2c(=S)[nH]nc12	GLS inhibitor 10µM, POLI inh inconclusive
C=CCn1c(=O)c(CCC(=O)Nc2ccc(N3CCOCC3)cc2)nc2cc(C(F)(F)F)ccc21	Pol kappa inh inconclusive, POLI inh inconclusive, Pol eta inh 79.4µM
C[N+](C)(C)CC(=O)N/N=C/c1c2ccccc2cc2ccccc12	Pol beta inh 44.7µM, APE1 inh inconclusive
Cc1ccccc1C(=O)OCc1cc(=O)n2c(C)csc2n1	none (no result: APE1 inh)
CN=C1SC(CC(=O)NCCc2ccc(OC)c(OC)c2)C(=O)N1C (stereo unspecified)	Pol kappa inh inconclusive, POLI inh inconclusive, Pol eta inh 56.2µM!
c1ccc(Cn2c(SCc3nc4ccccc4s3)nnc2-c2ccco2)cc1	Pol beta inh 50µM, Pol kappa inh inconclusive, POLI inh 22µM, Pol eta inh 14µM
O=C(CSc1nc2ccccc2[nH]1)N1CCCCC1	none
C[C@H]1c2cccc(O)c2C(=O)C2C(=O)C3(O)C(=O)C(C(N)=O)C(=O)[C@@H](N(C)C)[C@@H]3[C@@H](O)[C@@H]21 (stereo partly specified)	POLI inh inconclusive (no result: Pol beta inh)
C/C(=N\NC(=O)Cc1cc(=O)[nH][nH]1)c1cccc([N+](=O)[O-])c1	POLI inh 7.08µM
O=C1/C(=C/c2ccc(Br)cc2)Oc2cc(O)ccc21	Pol beta inh 14.1µM
Cc1cc(C)cc(C(=O)NCC(=O)OCC(=O)NCc2ccco2)c1	POLI inh inconclusive
Cc1cccnc1C1=NOC(Cc2ccccc2)C(=O)N1C (stereo unspecified)	none (no result: Pol beta inh, Pol kappa inh, POLI inh, APE1 inh, Pol eta inh)
O=C(ONC(=O)C1C2C=CC(C2)C1C(=O)NOC(=O)c1ccccc1)c1ccccc1 (stereo unspecified)	GLS inhibitor 12.6µM (no result: Pol beta inh, APE1 inh)
CN(C1=NS(=O)(=O)c2ccccc21)c1ccc(OC(=O)c2ccccc2F)cc1	none (no result: Pol beta inh, Pol kappa inh, POLI inh, APE1 inh)
COc1ccc(/C=N/NC(=O)c2c(C)nc3ccc(Br)cn23)cc1OC	none
Cc1ccc(S(=O)(=O)NCC(=O)N(CC(=O)NCC2CCCO2)Cc2ccco2)cc1 (stereo unspecified)	Pol beta inh 12.6µM, APE1 inh inconclusive
CNc1cccccc1=S	Pol beta inh 15.8µM, Pol kappa inh 79.4µM, POLI inh 10µM, APE1 inh inconclusive, Pol eta inh inconclusive
COc1cc(/C=N/Nc2ccc(Cl)c(C(=O)O)c2)ccc1OC(=O)c1ccc(F)cc1	POLI inh inconclusive, Pol eta inh 79µM
Cc1ccc(O)c(C2=Nc3ccccc3N=C(c3cccc(F)c3)C2)c1	POLI inh 89.1µM (no result: GLS inhibitor, APE1 inh, Pol eta inh)
CCC1Nc2ncnc(N3CCCCC3)c2N(Cc2ccccc2)C1=O (stereo unspecified)	POLI inh inconclusive, Pol eta inh 89µM (no result: Pol beta inh)
COCc1cc(CN2CCCC(CNC(=O)c3ccc(F)cc3)C2)ccc1OC (stereo unspecified)	none
Oc1ccc(Nc2nc3ccccc3nc2Nc2ccc(O)cc2)cc1	Pol beta inh 40µM, POLI inh inconclusive, APE1 inh inconclusive, Pol eta inh inconclusive
CCC(C)n1cnc2c(c1=O)c1nc3ccccc3nc1n2Cc1ccc(OC)cc1 (stereo unspecified)	none
COc1ccc(CNC(=O)COc2cc(O)c3c(c2)OC(C)(C)CC3=O)cc1	none
O=C1/C(=C/c2cccnc2)CCC/C1=C\c1cccnc1	POLI inh 45µM, Pol eta inh 22µM
CCN(CC)c1ccc(NC(=O)Nc2ccc(C(C)=O)cc2)cc1	Pol beta inh inconclusive
Cc1cccn2c(=O)c3cc(S(=O)(=O)c4ccccc4)c(=N)n(Cc4ccco4)c3nc12	Pol beta inh 8.91µM
Cc1ccc(OCC(=O)Nc2ccc(NC(=O)c3ccco3)cc2)c(C)c1	Pol beta inh 28µM, POLI inh inconclusive, Pol eta inh inconclusive
CC(=O)c1ccc(S(=O)(=O)N2CCNC(=O)C2)cc1	POLI inh inconclusive, Pol eta inh 22.4µM (no result: Pol beta inh)
Cc1ccc2c(c1)c1nnc(SCC(=O)Nc3cccc(Cl)c3C)nc1n2CC(=O)O	Pol beta inh 22.4µM, Pol eta inh 79.4µM
COc1ccc(CNS(=O)(=O)c2ccc3c(c2)NC(=O)C(C)C(=O)N3)cc1 (stereo unspecified)	none (no result: APE1 inh)
O=C(NCc1ccco1)c1ccc(Cl)c(S(=O)(=O)N2CCCC2)c1	POLI inh 35.5µM, Pol eta inh inconclusive (no result: Pol beta inh)
NC(=N\N=Cc1ccco1)/C(N)=N/N=Cc1ccco1	GLS inhibitor inconclusive, POLI inh inconclusive, Pol eta inh 44.7µM (no result: Pol beta inh, APE1 inh)
CN(C)c1ccc(/C=C(\C#N)C(=O)NCc2ccco2)cc1	Pol beta inh 56.2µM (no result: GLS inhibitor, Pol kappa inh, POLI inh, Pol eta inh)
COc1ccc2oc(=O)c(-c3nnc(NCc4ccco4)s3)cc2c1	Pol beta inh 25µM, Pol kappa inh inconclusive, POLI inh 10µM, Pol eta inh inconclusive
CC(C)Cn1c(/C=C/c2ccco2)nc2ccccc21	Pol beta inh 28µM
C=C1CCN([C@@H](Cc2ccccc2)C(=O)Nc2ccc(OC)cc2)S(=O)(=O)c2ccccc21	none (no result: Pol beta inh, APE1 inh)
COc1ccccc1N(/N=C1\Sc2ccccc2C1=O)C(C)=O	POLI inh inconclusive, Pol eta inh 89.1µM
O=C(O)c1ccccc1C(=O)Nc1cccc([N+](=O)[O-])c1	none
Cc1nc2c(c(=O)n1Cc1ccccc1Cl)c1nc3ccccc3nc1n2Cc1ccco1	Pol beta inh 20µM (no result: GLS inhibitor, Pol kappa inh, POLI inh, Pol eta inh)
CCOC(=O)C1=C(CSc2nc3ccccc3s2)NC(=O)NC1c1ccc(OC)cc1 (stereo unspecified)	Pol beta inh inconclusive
